# Screening data (PubChem)
# This is one part of a sample in which hits are shown more often than they occur.
# TbREL1 primary: TbREL1 inhibition, primary screen; inhibition, % at 9.66 µM; TbREL1 RNA ligation, FRET fluorescence; AID 1117264; hit rate 0.49% among 89,000;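 active means inhibition above the mean inhibition across all screened compounds plus 3 SD, cut at about 11% in these data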;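 further: 0% = plate median of test wells and 100% = NSC42067 control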
# Target sequence (P86926 whole entry, looked up): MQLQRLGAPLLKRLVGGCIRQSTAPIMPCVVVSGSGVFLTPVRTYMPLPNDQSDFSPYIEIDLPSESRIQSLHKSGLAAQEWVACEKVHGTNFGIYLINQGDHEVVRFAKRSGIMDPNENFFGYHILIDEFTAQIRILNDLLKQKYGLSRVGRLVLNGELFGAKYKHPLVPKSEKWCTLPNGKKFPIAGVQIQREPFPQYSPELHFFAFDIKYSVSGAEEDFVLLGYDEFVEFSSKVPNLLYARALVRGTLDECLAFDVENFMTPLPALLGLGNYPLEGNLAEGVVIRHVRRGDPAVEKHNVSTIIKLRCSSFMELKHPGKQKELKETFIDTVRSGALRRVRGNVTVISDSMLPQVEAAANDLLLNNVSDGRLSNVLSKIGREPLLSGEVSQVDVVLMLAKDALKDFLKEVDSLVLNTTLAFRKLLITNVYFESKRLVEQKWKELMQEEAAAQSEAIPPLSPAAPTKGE
# The depositor's hits bear a star.
SMILES,TbREL1 primary
Cc1ccc(CNCCC2=CCCCC2)cc1,11*
Cc1nc(N/N=C/c2cccc(F)c2)cc(N2CCOCC2)n1,3
CN(C)[C@@H]1CCN(c2cccc3c2S(=O)(=O)N2CC[C@H](C2)O3)C1,-1
COc1cc(-n2c(C)nc3cc(C(=O)N4CCCN(C(C)=O)CC4)ccc32)cc(OC)c1OC,3
C[C@@H]1[C@@H](c2ccccc2)OC(O)([C@H](Cc2ccccc2)NC(=O)OC(C)(C)C)CN1C (some centres undefined),-3
O=C1CC(=O)N(Cc2ccco2)C(=O)N1,70*
C[C@H]1[C@@H](NC(=O)C2CCOC2)CC[C@@]23CCCN2C(=O)CCC[C@@H]13 (some centres undefined),6
Cc1ccccc1OCC(O)CNC1CCC(NCC(O)COc2ccccc2C)CC1 (centres undefined),17*
O=C(C1CCN(S(=O)(=O)c2ccc3[nH]c(=O)oc3c2)CC1)N1CCCC1,5
Cc1ccc(C)c(NC(=O)CN(C)C(=O)c2ccc(Cl)nc2)c1,11*
O=C(O)c1cc(N/N=C/c2ccc(-c3ccc(F)cc3)o2)ccc1Cl,-5
O=C(c1ccccc1-c1nc(-c2ccccc2)no1)N1CCOCC1,-1
C[C@H]1[C@@H](NC(=O)c2ccc(Cl)c(C(F)(F)F)c2)CC[C@@]23CCCN2C(=O)CCC[C@@H]13,-4
COc1ccc(-c2nn3c(COc4ccccc4)nnc3s2)cc1OC,0
CCCCCCC(=O)n1ccc2ccc(-c3ccc4ccn(Cc5ccc(OC)cc5)c4c3)cc21,5
CCOC(=O)Cn1c(=NC(=O)c2cccs2)sc2cc(C(=O)OC)ccc21,10
CC(C)CCN1C(=O)COc2ccccc2C1c1nnnn1-c1ccc2c(c1)OCCO2 (centres undefined),2
Cc1cc(-c2n[nH]c(=S)n2N=Cc2ccc(O)cc2)n[nH]1,-4
COC(=O)C1=C(C)N(Cc2ccccc2)C(=NCC(C)C)N[C@H]1c1cccc(F)c1,6
Cc1nc2ccc(NS(=O)(=O)c3ccc(F)cc3F)cc2s1,2
CCOC(=O)c1c(C)n(C)c2ccc(OCC(N)=O)cc12,6
Cc1ccc(-c2nnc3n2N=C(c2ccc4ccccc4c2)CS3)cc1,2
O=C(O)CC(C(=O)O)N1C(=O)/C(=C/c2ccc(-c3nc4ccccc4s3)o2)SC1=S (centres undefined),84*
CCOC(=O)CCCNC(=O)O[C@@H]1CC[C@@]23CCCN2C(=O)CCC[C@H]3C1,-2
Cc1ccc(C)c(NC(=O)CN(C)C(=O)c2ccc3c(=O)n4c(nc3c2)CCC4)c1,0
SMILES,TbREL1 primary
Cc1onc(-c2ccccc2Cl)c1C(=O)N1CCCCC1,-6
CCCCNC(=O)C[C@H]1C(=O)N(Cc2ccc(OC)cc2)C2=CCCCC[C@@]21C(=O)OC,-5
O=C(N[C@H](C(=O)N1CCC[C@H]1C(=O)NCCc1ccccc1Cl)C1CCCCC1)c1ccccc1,-2
CC(Nc1cc(N2CCNCC2)ccc1[N+](=O)[O-])c1ccccc1 (centres undefined),4
CCOC(=O)C(C)n1cnc2c(oc3ccccc32)c1=O (centres undefined),17*
O=C(/C=C/c1cccc([N+](=O)[O-])c1)Nc1cc(C(=O)O)cc(C(=O)O)c1,2
NC(=O)C1CCN(c2nc(-c3ccc(OCc4ccccc4)cc3)cs2)CC1,1
CCN1C(=NCc2cc(OC)c(OC)c(OC)c2)N[C@@H](c2cccc(C(F)(F)F)c2)C(C(=O)OC)=C1C,0
CCn1c(SCC(=O)Nc2ccc(C(N)=O)cc2)nc2sc(C)c(C)c2c1=O,1
CCOC(=O)c1csc(NC(=O)C2CCCN(S(=O)(=O)c3ccccc3[N+](=O)[O-])C2)n1 (centres undefined),1
CC1CN(S(=O)(=O)c2ccc(C(=O)Nc3ccc(S(=O)(=O)N4CCOCC4)cc3)cc2)CC(C)O1 (centres undefined),-1
Cc1ccc(-n2c(SCC(=O)Nc3ccccc3-c3ccccc3)nnc2-c2ccco2)cc1,1
C=CCn1c(SCC(=O)Nc2ccccc2-c2ccccc2)nnc1-c1ccccc1,-2
COc1ccc(C(=O)O)cc1S(=O)(=O)N(C)CCc1ccccn1,-1
CN(CCC#N)C(=O)COC(=O)c1c2c(nc3ccccc13)/C(=C/c1ccco1)CC2,21*
Cc1ccc(C(C(=O)NC2CCCCC2)N(C(=O)Cc2c[nH]c3ccccc23)c2ccccc2C)o1 (centres undefined),-1
COC(CNC(=O)[C@H](Cc1ccccc1)NC1(C(=O)NC2CCCCC2)CCC1)OC,-3
COC(=O)[C@]12C[C@H](CC(=O)NCc3cccc(C(F)(F)F)c3)C(=O)N(Cc3ccc4c(c3)OCO4)C1=C[C@H](C(C)C)O[C@@H]2C1CC1,0
COc1ccc(NC(=O)CSc2nc3ccccc3c(=O)[nH]2)cc1S(N)(=O)=O,1
CCOc1ccc(-n2c(SCC(=O)Nc3ccccc3-c3ccccc3)nnc2-c2ccccc2)cc1,-1
COc1ccc(-c2c[n+](CC(=O)OC3CC(C)CCC3C(C)C)c3n2CCC3)cc1 (centres undefined),15*
O=C(O)c1ccccc1-c1ccccc1C(=O)Nc1cccc(Br)c1,11*
COC(=O)N/N=C(\C)c1ccc(OC(F)F)cc1,4
O=S(=O)(c1cccs1)N1CCC(c2cn3ccccc3n2)CC1,1
C[C@H]1C2CC(OC(=O)Nc3cccc(F)c3)C(C2)[C@H]2CCCCN21 (some centres undefined),4
SMILES,TbREL1 primary
O=C(O)CN1C(=O)C2C3C=CC(C2C1=O)C1C(=O)N(CC(=O)O)C(=O)C31 (centres undefined),4
C=CCNc1nc(NCc2cccc(OC)c2)c2sc(-c3ccccc3)cc2n1,2
CCC[C@H]1[C@@H](OC(=O)NCc2ccc(C)o2)CC[C@@]23CCCN2C(=O)CCC[C@@H]13,-7
CCNC(=O)C1(C)CCCN(Cc2cc3ccccc3o2)C1 (centres undefined),-2
Oc1cccc(C=NCc2ccccc2)c1O,12*
C=CCN1C(=O)[C@H](CC(=O)N2CCOCC2)[C@@]2(C(=O)OCC)CCCC=C12,0
COc1ccc(CN(C)CCc2ccccn2)c(OC)c1OC,18*
O=C(CNCc1ccccc1[N+](=O)[O-])N1CCC2(CC1)OCCO2,-3
S=c1[nH]nc(-c2cc(-c3ccccc3)n[nH]2)n1N=Cc1c[nH]c2ccccc12,-7
Cc1ccc(-n2c(-c3ccccc3)n[nH]c2=S)cc1,-5
O=C(CN1CCOCC1)Nc1ccc2c(c1)OC(F)(F)O2,4
C#CCOCCOCCOCCNc1nc(N2CCN(C(=O)[C@H]([C@@H](C)O)n3cc(CCCCN)nn3)CC2)nc(N2CCN(C(=O)[C@H]([C@@H](C)CC)n3cc(CCCN=C(N)N)nn3)CC2)n1,12*
CN=C1S/C(=C/c2cc(C)n(-c3cc(C)ccc3OC)c2C)C(=O)N1C,-5
COP(=O)(O)C(Cc1ccccc1)NC(=O)OCc1ccccc1 (centres undefined),6
CC1=NN(c2ccccc2)C(=O)/C1=C\c1cc(C)n(C)c1C,-10
O=C(NCc1ccc(C(=O)N2CCOCC2)cc1)c1cccc(Br)c1,1
